# Source: PubChem (several laboratories)
# NR1D1 modulator: modulators of Rev-erb alpha DNA binding, primary screen, biochemical, FITC-DNA, fluorescence polarization, uHTS; activity, % at 10 µM; actives 0.79% (n = 370,000); Nuclear receptor subfamily 1 group D member 1 (Homo sapiens), P20393; Rev-erbα–FITC-DNA binding, 90 min;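 active = activity above about 14%, limit read from the data; passing the limit was not always enough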;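 also: 0% = DMSO wells with 35 nM protein and 100% = DMSO wells with 750 nM protein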
# SKN-1 block: suppressors of acrylamide-induced Pgst-4::GFP reporter in worms, primary screen, SKN-1 inhibitor project, whole organism, uHTS, GFP/RFP fluorescence ratio, strain VP596 | C. elegans VP596 Pgst-4::GFP/RFP ratio, 24 h | inhibition, % at 21.8 µM | actives 0.49% (n = 360,000) | AID 624304, 2012;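 active = interference check ratio from 0.5 to 1.5 plus GFP to RFP signal ratio inhibition reaching or exceeding a fixed threshold, cut at about 30% in these data, passing the limit was not always enough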
# EP2 antag: human EP2 receptor antagonists, primary screen, TR-FRET cAMP, C6 glioma cells; Prostaglandin E2 receptor EP2 subtype (Homo sapiens), P43116; inhibition, % at 25 µM; C6 glioma cells expressing human EP2; cells stimulated with saturating PGE2; actives 0.52% (n = 260,000);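 active = percent inhibition above 40 after rounding to a whole number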;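 also: rat C6 glioma host cells with rolipram phosphodiesterase inhibitor present; the protocol text gives 20 µM as final concentration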
# Target sequence (P43116 whole entry, looked up): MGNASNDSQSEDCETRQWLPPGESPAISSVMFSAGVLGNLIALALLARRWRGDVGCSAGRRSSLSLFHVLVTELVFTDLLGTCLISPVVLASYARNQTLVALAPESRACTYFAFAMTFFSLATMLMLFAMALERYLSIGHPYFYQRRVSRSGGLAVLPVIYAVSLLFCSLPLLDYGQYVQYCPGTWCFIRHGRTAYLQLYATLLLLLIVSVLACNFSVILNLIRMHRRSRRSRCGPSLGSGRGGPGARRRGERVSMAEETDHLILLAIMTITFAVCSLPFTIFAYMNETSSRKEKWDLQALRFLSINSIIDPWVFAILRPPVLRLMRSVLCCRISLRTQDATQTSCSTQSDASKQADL
# RAM network inh: inhibitors of the yeast RAM network, primary screen, dse1pr::URA3 reporter, 5-FOA selection; S. cerevisiae dse1pr::URA3 reporter, 5-FOA growth OD615, 2 d; analog-sensitive cbk1-as2 kinase mutant strain; inhibition, % at 50 µM; actives 1.8% (n = 190,000); AID 868, 2007;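 active = inhibition above a set limit, 3 SD over mean compound inhibition, cut at about 8.4% in these data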;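 also: 0% = DMSO-only wells with no growth and 100% = 10 µM 1-NA-PP1 full growth; inhibition rescues growth on 5-FOA so higher OD means more RAM inhibition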
# PG9 Ab binder: binders of HIV-1 gp120 antibody PG9, primary screen, biochemical, TR-FRET; HIV-1 gp120 / PG9 antibody interaction; TR-FRET gp120-PG9 antibody binding; inhibition, % at 6.7 µM; actives 0.43% (n = 360,000); AID 624416, 2012; in the data active = inhibition above about 8.5%
# EP2 mod: EP2 receptor modulators, cAMP readout, primary screen, cell-based, HTRF cAMP, PGE2 stimulation. induction, % at 25 µM. EP2-expressing cells, cAMP HTRF FRET, PGE2 co-stimulation. Prostaglandin E2 receptor EP2 subtype (Homo sapiens), P43116. actives 0.83% (n = 260,000);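 active = compounds whose cAMP rise, as percent of the full-agonist control response, exceeds 60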;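 also: rat C6 glioma line stably carrying human EP2 under a CMV promoter; the protocol text gives 20 µM as final concentration; 100% = response of wells given 1 µM PGE2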
# EP2 cAMP induct: cAMP induction in EP2, EP4, beta2-AR and parental cells, confirmation, counter-screen for EP2 modulator project, cell-based, five parallel assays, C6 glioma, HEK293; shares compounds with EP2 mod; cAMP HTRF induction; plus low (about EC15) PGE2 agonist; calls only at 20 µM (by protocol); actives 47% (n = 1,300);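 active = cAMP induction above 50% in the main assay while under 30% in all four parallel counter assays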;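 also: rat C6 glioma cells stably expressing human EP2 receptor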
# Starred values were filed as active, the others as inactive; i = inactive; . = no result given; + = active, no number. Hits are enriched below; roughly 2.9% of the tested compounds scored in any of these assays.
SMILES,NR1D1 modulator,SKN-1 block,EP2 antag,RAM network inh,PG9 Ab binder,EP2 mod,EP2 cAMP induct
COc1ccccc1CN(C)CC(=O)Nc1ccccc1-c1ccccc1,1,5,8,0,0,71*,+
COc1cccc(CNC(=O)CN2CCC(n3cnc4cccnc43)CC2)c1,.,.,0,.,.,-33,.
Cc1occc1-c1nnc(SCC(=O)Nc2ccccc2N2CCCCC2)n1C,1,-10,7,4,-1,55,i
Cc1cc(NC(=O)CSc2nc3ccccc3c(=O)n2Cc2ccccc2)no1,15,13,4,5,1,7,.
Cc1cccc(NCc2nc3ccccc3n2Cc2ccccc2)c1,2,2,-1,2,0,66*,i
COc1cccc(-c2nc(N3CC(C)CC(C)C3)c3ccccc3n2)c1O (stereo not drawn),-1,1,.,0,-1,70*,+
O=C(Cn1ncc2ccccc2c1=O)N1C2CCC1CC(c1ccc(F)cc1)C2 (stereo not drawn),.,.,3,.,.,-64,.
CCOc1ccc(C2=Nn3c(nnc3-c3ccccc3OC)SC2)cc1,1,6,7,2,0,74*,+
NC(=O)CSc1nc(-c2ccccc2)c(-c2ccccc2)o1,4,15,3,11*,-2,67*,+
C/C(CCc1oc2ccccc2c1-c1ccc(C)o1)=N/O,-1,11,4,1,0,75*,+
N#Cc1cc2cc3c(cc2nc1N1CCCN(C(=O)c2ccccc2F)CC1)OCO3,.,.,10,.,.,45,.
COC(=O)c1ccc(Oc2cc(C)nc(NCc3ccccc3)n2)cc1,0,-5,11,1,-2,70*,+
COC(=O)c1ccc(-c2ccco2)n1Cc1cccc(C)c1,4,4,2,0,-1,77*,+
Clc1ccc(Cl)c(-c2ccc(/C=N/c3ncn[nH]3)o2)c1,0,6,30,0,7,71*,i
Cc1ccc(-c2csc3ncnc(N4CCc5ccccc5C4)c23)cc1,10,4,4,4,0,70*,i
O=C(O)/C=C/c1ccccc1Oc1ccc(Cl)cc1Cl,3,-9,4,3,1,87*,+
C[C@H](CCC(=O)O)[C@H]1CC[C@H]2[C@@H]3[C@H](O)C[C@@H]4C[C@H](O)CC[C@]4(C)[C@H]3C[C@H](O)[C@]12C,-2,-10,12,.,-3,.,.
COc1ccc2c(c1)C(=O)CC1(CCN(C(=O)N3CCCC3)CC1)O2,.,.,.,.,.,-39,.
CCOc1ccc(OCC)c(NC(=O)CN2CCN(CC)CC2)c1,0,-10,9,1,-1,3,.
CCOc1ccccc1Cn1c(=O)sc2ccccc21,5,5,4,0,-2,83*,+
COc1ccccc1Nc1nc(C)nc2c1oc1ccccc12,1,5,.,.,2,.,.
C=Cn1cc(CN2CCC(O)(c3ccccc3C)CC2)c(C)n1,.,.,9,.,.,-10,.
COc1ccc(-c2nc(NC(C)=O)sc2-c2ccccc2)cc1,-1,-1,10,8,-1,62*,i
COc1ccc(S(=O)(=O)N(Cc2cccs2)Cc2cc3cc(OC)ccc3[nH]c2=O)cc1,.,.,27,.,.,-93,.
CCCn1c(SCC(=O)Nc2c(C)cc(C)cc2C)nc2c1c(=O)n(C)c(=O)n2C,.,.,11,.,.,-4,.
SMILES,NR1D1 modulator,SKN-1 block,EP2 antag,RAM network inh,PG9 Ab binder,EP2 mod,EP2 cAMP induct
O=C(Nc1ccccc1N1CCOCC1)c1ccc2ccccc2n1,4,-4,7,4,-2,70*,+
COc1cccc(C2/C(=C(/O)c3ccc4c(c3)CC(C)O4)C(=O)C(=O)N2CCCn2ccnc2)c1 (stereo not drawn),-2,-13,.,.,3,.,.
Cc1ccc(-c2nn(-c3ccccc3)cc2CN(Cc2ccccc2)C(=O)c2ccco2)o1,-2,25,9,1,-1,80*,+
CSc1nnc(CSCc2ccc(Cl)cc2Cl)n1-c1ccccc1,-3,23,5,6,0,61*,+
Cc1cc(NC(=O)Cn2nnc3sc4c(c3c2=O)CCC(C(C)(C)C)C4)no1 (stereo not drawn),7,21,7,2,2,51,i
Cc1ccc(-n2nc3c(c2NC(=O)c2ccc(Br)o2)CSC3)c(C)c1,-1,4,5,4,0,52,i
CCCN(CCC)C(C)C(=O)NCC1(c2ccccc2)CCCC1 (stereo not drawn),4,6,1,3,0,74*,+
NC(=O)c1ccc(N2CCCC2)c(NC(=O)c2ncoc2-c2cccs2)c1,.,.,13,.,.,-52,.
Cc1c(NC(=S)NC(=O)c2ccc(-c3ccc(Cl)cc3)o2)cccc1C(=O)O,1,9,9,3,-2,99*,+
O=C(N/N=C/c1cccc(F)c1)NC1CCCCC1,4,5,5,6,-1,85*,+
CC(C)c1ccc(C2C(C#N)=C(N)Oc3n[nH]c(-c4cccs4)c32)cc1 (stereo not drawn),.,.,9,.,.,-6,.
Cc1ccc(S(=O)(=O)n2c3ccc(F)cc3c3nc(C)sc32)cc1,.,.,5,5,.,95*,+
CC(=O)c1cccc(NC(=O)c2sc3nc4cc(C)ccc4cc3c2N)c1,.,.,10,.,.,-51,.
COc1ccc(S(=O)(=O)N2CCC(C(=O)N3CCCCC3)CC2)cc1C,.,.,8,.,.,-20,.
O=C(O)/C(=C\c1ccccc1)c1ccccc1,-6,3,2,.,-2,11,.
C[C@@H]1CC[C@H]2C(C)(C)C3CC12CC[C@@]3(C)O (stereo partly drawn),.,.,11,.,.,65*,+
Cc1cc(-c2sccc2C)nc(-n2cccc2)n1,9,-10,5,2,4,75*,+
COc1ccc(NC(=O)c2cnc(SCC(=O)NCCc3ccccc3)n(C)c2=O)cc1,4,-3,.,.,2,.,.
CCC(C)Nc1nc(N)c([N+](=O)[O-])c(Nc2cc(OC)ccc2OC)n1 (stereo not drawn),0,18,4,.,0,36,.
Cc1sc2nc(C3CC3)n3c(=O)n(CC(N)=O)nc3c2c1C,.,.,.,.,.,-5,.
